Experimental data: PubChem BioAssay (Tox21)
Several values for one entry are separate records, joined by “and”; a condition that tells them apart may be missing. Identical values can stand only once. Records with an inconclusive call do not appear. A call without a number means that no potency is given here. Some compounds were tested as several samples or in several runs, with calls that do not always agree. Activity calls are given as the source filed them. Unless noted, calls follow the shape of the dose curve; as a rule, active = well fitted curve in the direction sought with a large enough effect in the repeat runs; inconclusive = weak or mixed curves; inactive = no such curve, though single readings can be large; an effect the other way counts as inactive or inconclusive.

Tests used:
[1] = qHTS assay to identify small molecule agonists of the vitamin D receptor (VDR) signaling pathway - cell viability counter screen (AID 743224); also: series mostly up to about 63 µM; nearly all actives have a fitted effect of over 50% in size
Procedure, shortened: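 Viability is measured in the same wells as the VDR-bla reporter assay: after 16 h compound treatment and 2 h substrate loading, CellTiter-Glo is added and luminescence read 30 min later.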

[2] = qHTS assay to identify small molecule antagonists of the vitamin D receptor (VDR) signaling pathway - cell viability counter screen (AID 743225); also: nearly all actives have a fitted effect of over 50% in size
Procedure, shortened: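 In this counter screen, VDR-bla HEK 293T cells receive test compound plus 3 nM final calcitriol for 16 h at 37C. Room-temperature steps of 2 h with the beta-lactamase substrate, then 30 min with CellTiter-Glo, precede the luminescence read.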

[3] = qHTS assay to identify small molecule agonists of the NFkB signaling pathway (AID 1159509; active = well fitted curve in the direction sought with a large enough effect in the signal ratio in the repeat runs, not every such curve was filed as active; the % refers to the signal ratio; also: series mostly up to about 61 µM)
Procedure, shortened: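 ME-180 NFkB-bla, 2,000 cells/well, overnight plating; cpd pinned in DMSO, 5 h 37 C; B/G FRET substrate 1.5 h RT; ex 405, em 460/530 nm.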

[4] = qHTS assay to identify small molecule agonists of the NFkB signaling pathway - cell viability counter screen (AID 1159515; calls by dose curve; also: series mostly up to about 61 µM; nearly all actives have a fitted effect of over 55% in size)
Procedure, shortened: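 Multiplexed viability readout: after the 5 hr compound exposure and 1.5 hr FRET substrate step, CellTiter-Glo reagent went into the same NFkB-bla ME-180 wells; ATP luminescence was measured after 30 min at room temperature.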

[5] = qHTS assay to identify small molecule agonists of the endoplasmic reticulum stress response signaling pathway (AID 1159516; active = well fitted activation curve with a large enough effect in the signal ratio in the repeat runs, not every such curve was filed as active; the % refers to the signal ratio)
Procedure, shortened: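 Tox21 10K library screened in quantitative HTS format on ESRE-bla HeLa cells, a beta-lactamase reporter under ER stress response element control; 5 hr treatment, FRET read.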

[6] = qHTS assay to identify small molecule agonists of the endoplasmic reticulum stress response signaling pathway - cell viability counter screen (AID 1159517; calls by dose curve; also: series mostly up to about 61 µM; nearly all actives have a fitted effect of over 50% in size)
Procedure, shortened: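 HeLa cells carrying an ESRE-driven beta-lactamase reporter receive compound for 5 hr at 37 C. Cell viability is then gauged with CellTiter-Glo by luminescence, 30 min at room temperature.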

[7] = qHTS assay to identify small molecule antagonists of the retinoid-related orphan receptor gamma (ROR-gamma) signaling pathway - cell viability counter screen (AID 1159520); also: nearly all actives have a fitted effect of over 50% in size; also: potency is read from the fitted curve at half-maximal effect
Procedure, shortened: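 Cytotoxicity was read from cellular ATP (CellTiter-Glo luminescence) after 16 hr at 37 C with 1 uM doxycycline induction. The inducer was added 2 hr after compound transfer to Tet-on ROR gamma CHO cells.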

[8] = target: Nuclear receptor ROR-gamma (Homo sapiens) (UniProt P51449); assay: qHTS assay to identify small molecule antagonists of the retinoid-related orphan receptor gamma (ROR-gamma) signaling pathway (AID 1159521; also: nearly all actives have a fitted effect of over 50% in size; also: potency is read from the fitted curve at half-maximal effect)
Procedure, shortened: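 Screening format: cell-based luciferase reporter in CHO cells with doxycycline-inducible RORγ. Compound pre-exposure lasts 2 h, doxycycline is 1 uM final, induction runs 16 h at 37 C, and ONE-Glo luminescence is read.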

[9] = qHTS assay to identify small molecule agonists of the AP-1 signaling pathway (AID 1159526; calls by dose curve)
[10] = target: Retinoic acid receptor RXR-alpha (Homo sapiens) (UniProt P19793); assay: qHTS assay to identify small molecule agonists of the RXR signaling pathway (AID 1159527; calls by dose curve; also: nearly all actives have a fitted effect of over 35% in size)
Procedure, shortened: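 Fluorescence ratio readout (460 vs 530 nm) from GeneBLAzer RXR-alpha HEK 293T cells after 16 hr compound treatment; cells seeded 5 hr beforehand in low-serum, charcoal-stripped medium.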

[11] = qHTS assay to identify small molecule agonists of the RXR signaling pathway - cell viability counter screen (AID 1159529); also: nearly all actives have a fitted effect of over 50% in size; also: potency is read from the fitted curve at half-maximal effect
Procedure, shortened: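 Viability read-out for the RXR-alpha agonist qHTS: luminescent CellTiter-Glo signal after 30 min at RT. HEK 293T bla reporter cells, 2% charcoal-stripped FBS, 16 hr compound incubation; tetraoctyl ammonium bromide as cytotoxic control.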

[12] = qHTS assay to identify small molecule antagonists of the retinoid acid receptor (RAR) signaling pathway - cell viability counter screen (AID 1159551); also: nearly all actives have a fitted effect of over 35% in size
Procedure, shortened: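 Cytotoxicity counter screen in C3RL4 cells: 6 h compound exposure with 1 uM retinol (final), viability from cellular ATP by luminescence.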

[13] = qHTS assay to identify small molecule antagonists of the estrogen related receptor (ERR) signaling pathway from Tox21 library - cell viability counter screen (AID 1224834); also: nearly all actives have a fitted effect of over 30% in size; also: potency is read from the fitted curve at half-maximal effect
Procedure, shortened: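 Cytotoxicity of test substances is gauged in the same ERR cells used for the antagonist screen, after 17.5 h of compound treatment at 37 C, by CellTiter-Fluor fluorescence measured after 30 min.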

[14] = target: Luciferin 4-monooxygenase (Photinus pyralis) (UniProt P08659); assay: qHTS assay to identify small molecule inhibitors of firefly luciferase (AID 1224835); also: series mostly up to about 120 µM; nearly all actives have a fitted effect of over 25% in size
Procedure, shortened: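 Inhibition of purified Photinus luciferase is measured by luminescence. Substrate levels (D-luciferin, ATP) sit at their KM values. Each compound is tested in a concentration series.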

[15] = qHTS assay to identify small molecule agonists of the constitutive androstane receptor (CAR) signaling pathway - cell viability counter screen (AID 1224836); also: series mostly up to about 92 µM; nearly all actives have a fitted effect of over 45% in size
Procedure, shortened: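 Multiplexed viability check: HepG2-CYP2B6-hCAR cells, 15-point compound dosing, 0.75 uM PK11195 final, 23 h at 37 C, CellTiter-Fluor fluorescence.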

[16] = qHTS assay to identify small molecule agonists of the AP-1 signaling pathway - cell viability counter screen (AID 1159525; calls by dose curve; also: nearly all actives have a fitted effect of over 55% in size; also: potency is read from the fitted curve at half-maximal effect)
Procedure, shortened: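 Luminescent ATP readout (Cell Titer Glo, 30 min RT), normalised to DMSO and tetra n-octyl ammonium bromide controls. Cells were ME-180 AP-1-bla in 0.5% dialyzed FBS Opti-MEM, with a 5 h, 37 °C compound exposure.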

[17] = qHTS assay to identify small molecule antagonists of the retinoic acid receptor (RAR) signaling pathway (AID 1159552; also: nearly all actives have a fitted effect of over 50% in size; also: potency is read from the fitted curve at half-maximal effect)
Procedure, shortened: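 Using a RARE-driven luciferase construct in C3RL4 cells, retinol at 1 uM final provided the agonist stimulus while compounds were co-applied. After 6 hours at 37 C, luminescence was recorded to flag inhibitors of retinol signaling.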

[18] = qHTS assay to identify small molecule agonists of the retinoic acid receptor (RAR) signaling pathway (AID 1159553)
Procedure, shortened: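 Agonist activity was scored in C3RL4 cells bearing a retinoic acid response element luciferase construct. Cells were treated with compounds for 6 hr at 37 C, and luciferase signal was measured as luminescence.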

Chain of Luciferin 4-monooxygenase (Photinus pyralis) (P08659 whole entry, looked up): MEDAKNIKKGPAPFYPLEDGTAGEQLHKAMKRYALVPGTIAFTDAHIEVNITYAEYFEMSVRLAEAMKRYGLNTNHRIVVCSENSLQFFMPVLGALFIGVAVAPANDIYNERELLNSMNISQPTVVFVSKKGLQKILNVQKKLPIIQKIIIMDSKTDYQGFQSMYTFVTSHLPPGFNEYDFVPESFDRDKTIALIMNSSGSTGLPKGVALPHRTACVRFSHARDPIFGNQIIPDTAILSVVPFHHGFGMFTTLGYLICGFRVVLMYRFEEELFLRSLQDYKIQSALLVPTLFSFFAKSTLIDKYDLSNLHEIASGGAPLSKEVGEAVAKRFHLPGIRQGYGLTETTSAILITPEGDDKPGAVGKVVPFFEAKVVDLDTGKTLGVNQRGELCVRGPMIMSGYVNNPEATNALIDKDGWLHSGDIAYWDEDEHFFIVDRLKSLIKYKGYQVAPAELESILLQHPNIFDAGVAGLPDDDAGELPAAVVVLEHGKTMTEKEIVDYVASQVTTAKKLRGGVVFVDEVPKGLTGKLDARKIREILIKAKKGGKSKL
Chain of Retinoic acid receptor RXR-alpha (Homo sapiens) (P19793 whole entry, looked up): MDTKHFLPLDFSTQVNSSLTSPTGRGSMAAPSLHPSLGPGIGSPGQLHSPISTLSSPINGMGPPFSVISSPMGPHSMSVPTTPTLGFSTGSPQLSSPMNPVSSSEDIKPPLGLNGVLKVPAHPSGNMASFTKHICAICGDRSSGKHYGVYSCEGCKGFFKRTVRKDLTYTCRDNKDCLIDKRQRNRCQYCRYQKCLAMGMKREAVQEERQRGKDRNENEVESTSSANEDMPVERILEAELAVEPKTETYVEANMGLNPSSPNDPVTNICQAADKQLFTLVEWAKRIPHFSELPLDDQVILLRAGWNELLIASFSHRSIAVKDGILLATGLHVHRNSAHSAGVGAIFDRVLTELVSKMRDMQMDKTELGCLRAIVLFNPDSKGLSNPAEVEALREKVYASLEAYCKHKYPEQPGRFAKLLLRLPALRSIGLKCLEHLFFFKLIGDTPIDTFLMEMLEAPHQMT

Structure (SMILES) | Potency [1] | outcome [2] | outcome [3] | outcome [4] | outcome [5] | outcome [6] | Potency [7] | Potency [8] | outcome [9] | Potency [10] | Potency [11] | outcome [12] | Potency [13] | Potency [14] | Potency [15] | Potency [16] | Potency [17] | Potency [18]
Cc1cccc(O)c1 | inactive | inactive | inactive | inactive | inactive | inactive | inactive | inactive | inactive | inactive | inactive | inactive | inactive | inactive | inactive |  |  | 
CCCCC(CC)CO (configuration not stated) | inactive | inactive | inactive | inactive | inactive | inactive | inactive | inactive | inactive |  | inactive | inactive | inactive | inactive | inactive | inactive |  | 
CCc1cccc(C)c1N | inactive | inactive | inactive | inactive | inactive | inactive | inactive | inactive | inactive | inactive | inactive | inactive | inactive | inactive | inactive |  | inactive | inactive
CCCCCC/C(C=O)=C\c1ccccc1 | inactive | inactive | inactive | inactive | inactive | inactive | inactive | inactive | inactive |  | inactive | inactive | inactive |  | inactive | inactive | inactive | inactive
O=C(O)CCCCCCCCCCC(=O)O | inactive | inactive | inactive | inactive | inactive | inactive | inactive | inactive | inactive | inactive | inactive | inactive | inactive | inactive | inactive | inactive |  | 
CCCCC(CC)COC(=O)CCCCC(=O)OCC(CC)CCCC (configuration not stated) | inactive | inactive | inactive | inactive | inactive | inactive | inactive | inactive | inactive |  | inactive | inactive | inactive | inactive | inactive |  | inactive | inactive
O=C(O)c1cc(=O)c2c(OCC(O)COc3cccc4oc(C(=O)O)cc(=O)c34)cccc2o1 | inactive | inactive | inactive | inactive | inactive | inactive | inactive | inactive | inactive |  | inactive | inactive | inactive | inactive | inactive |  | inactive | inactive
C#C[C@]1(O)CC[C@H]2[C@@H]3CCC4=CC(=O)CC[C@@H]4[C@H]3CC[C@@]21C | inactive | inactive | inactive | inactive | inactive | inactive | inactive | 30.6 µM (active) | inactive |  | inactive | inactive | inactive | inactive | inactive | inactive | 27.3 µM (active) and 11.9 µM (active) | inactive
C[C@H]1C[C@H]2[C@@H]3CCC4=CC(=O)C=C[C@]4(C)[C@@]3(F)[C@@H](O)C[C@]2(C)[C@@]1(O)C(=O)CO |  |  | inactive | inactive | inactive | inactive | inactive | inactive | inactive | inactive | inactive | inactive | inactive |  | inactive | inactive |  | 
CC1CCC2CC1C2(C)C (configuration not stated) | inactive | inactive | inactive | inactive | inactive | inactive | inactive | inactive | inactive | inactive | inactive | inactive | inactive | inactive | inactive |  |  | 
CCCCCCCCCCCCc1ccccc1 | inactive | inactive | inactive | inactive | inactive | inactive | inactive | inactive | inactive |  | inactive | inactive | inactive | inactive | inactive | inactive | inactive | inactive
c1ccc2scnc2c1 | inactive | inactive | inactive | inactive | inactive | inactive | inactive | inactive | inactive | inactive | inactive | inactive | inactive | inactive | inactive |  | inactive | inactive
CC[C@H](C)C(=O)O[C@H]1C[C@@H](C)C=C2C=C[C@H](C)[C@H](CC[C@@H]3C[C@@H](O)CC(=O)O3)[C@H]21 | inactive | inactive | inactive | inactive | inactive | inactive | 27.7 µM (active) | 982 nM (active) and 1.21 µM (active) | inactive |  | 8.83 µM (active) | inactive | 69.6 µM (active) and inactive | inactive | inactive | 55.7 µM (active) and inactive |  | 
C=C(C)C(=O)OCCOCCOCCOC(=O)C(=C)C | inactive | inactive | inactive | inactive | inactive | inactive | inactive | inactive | inactive | inactive | inactive | inactive | inactive | inactive | inactive |  | inactive | inactive
CC1=CC(=O)NS(=O)(=O)O1 | inactive | inactive | inactive | inactive | inactive | inactive | inactive | inactive | inactive | inactive | inactive | inactive | inactive |  | inactive | inactive |  | 
